The panel holds about 79,000 compounds, 15% with a hit somewhere; the sample as a whole holds those more often. No stated cut-off is given here; in the data, active means growth inhibition above about 70%; inactive means the rest.
Key:
[1] = NCI Yeast Anticancer Drug Screen. Data for the rad50 strain (AID 155);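 further: 0% = growth of vehicle-only cultures of the same strain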; details: S. cerevisiae rad50 strain growth inhibition; at 50.0 µM; stronger effect = higher value
Summary of the method: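 Compounds were tested on a yeast strain with an engineered DNA damage repair alteration; the reported value is growth inhibition normalised to vehicle treatment.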

[2] = NCI Yeast Anticancer Drug Screen. Data for the mec2-1 strain (AID 157); details: S. cerevisiae mec2-1 strain, at 50.0 µM, stronger effect = higher value
Summary of the method: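 Cells of the genetically defined mec2-1 yeast strain are incubated with test compound. Inhibition of growth is calculated against vehicle-treated controls.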

[3] = NCI Yeast Anticancer Drug Screen. Data for the sgs1 mgt1 strain (AID 161);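 further: 0% = growth of cultures given vehicle only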; details: S. cerevisiae sgs1 mgt1 strain, at 50.0 µM, stronger effect = higher value
Summary of the method: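 Test agents were incubated with a DNA-repair-mutant yeast strain. Growth was then read and compared against vehicle-treated controls.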

[4] = NCI Yeast Anticancer Drug Screen. Data for the cln2 rad14 strain (AID 165);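 further: 0% = growth equal to vehicle treated cultures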; details: S. cerevisiae cln2 rad14 strain, at 50.0 µM, stronger effect = higher value
Summary of the method: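 The screen exposed genetically defined yeast (cln2 rad14) to test compounds and scored growth inhibition relative to vehicle-treated controls.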

[5] = NCI Yeast Anticancer Drug Screen. Data for the bub3 strain (AID 167); details: S. cerevisiae bub3 mutant strain, at 50.0 µM, stronger effect = higher value
Summary of the method: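 Growth of a checkpoint-deficient yeast mutant is measured after compound exposure. Values represent inhibition relative to vehicle.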

[6] = NCI Yeast Anticancer Drug Screen. Data for the mlh1 rad18 strain (AID 175); details: S. cerevisiae mlh1 rad18 strain growth inhibition; at 50.0 µM; stronger effect = higher value
Summary of the method: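 Compound-treated yeast growth, normalised to vehicle controls. Strain bears defined DNA repair mutations.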

Measured: growth inhibition

O=C(NCCN1CCCCC1)C(O)(C1CCCCC1)C1CCCCC1
inactive: [1] -6.85% | [2] 7.65% | [3] 12.2% | [4] 19.2% | [5] 9.75% | [6] 3.9%

CCO/C(O)=c1/s/c(=C(\C#N)c2nc3ccccc3[nH]2)n(-c2ccccc2)c1=N
inactive: [1] 11.6% | [2] 3.4% | [3] 2.3% | [4] -37.9% | [5] -20.4% | [6] -26.8%

CC(C)(C)c1ccc(Oc2nc(Oc3ccc(C(C)(C)C)cc3)nc(Oc3ccc(C(C)(C)C)cc3)n2)cc1
inactive: [1] 19.6% | [2] 10.8% | [3] 10.6% | [4] 3.8% | [5] -1.85% | [6] 11.2%

C[C@@H](O)c1nc(C(N)=O)cs1
inactive: [1] 6.15% | [2] 14.2% | [3] 15.3% | [4] -3.55% | [5] 1.35% | [6] 10.1%

C=CCOC(=O)Cc1ccccc1C(=O)OCC=C
inactive: [1] -7.55% | [2] -1.2% | [3] -6.6% | [4] -42.2% | [5] 21.4% | [6] -6.25%

CCOC(=O)c1ccc(NC(=O)Nc2ccccc2C(=O)OC)cc1
inactive: [1] 9.95% | [2] 0.35% | [3] 2.7% | [4] 9.55% | [5] 25.4% | [6] 7.4%

Cc1nc2cc(N)c(F)cc2[nH]1
inactive: [1] -14.6% | [2] -6.95% | [3] 21.4% | [4] 12.8% | [5] 16.4% | [6] -0.1%

CC(C)CC(CC(C)C)OC(=O)Nc1ccccc1
inactive: [1] -1% | [2] 17.3% | [3] 9.05% | [4] 33.6% | [5] 30.1% | [6] 25.9%

OC(c1ccccc1)(c1ccc(-c2ccccc2)cc1)c1cccc2ccccc12 (stereo unspecified)
inactive: [1] 28.3% | [2] -14.2% | [3] 21.8% | [4] 9.2% | [5] -2.6% | [6] 5.35%

CC(=O)OC1CCC2(C)C(=CCC3C2CCC2(C)C(/C(C)=N/NC(N)=O)CCC32)C1 (stereo unspecified)
inactive: [1] 14.4% | [2] -2.8% | [3] -0.1% | [4] -39.6% | [5] -0.6% | [6] -0.5%

O=NN(Cc1ccc(Cl)cc1)NC1=NCCN1
inactive: [1] 5.55% | [2] 14.3% | [3] 3.75% | [4] -3.65% | [5] 15.2% | [6] 29.6%

CC1(C)CCC(=O)OC1C[N+](=O)[O-] (stereo unspecified)
inactive: [1] 39.8% | [2] -10.8% | [3] 24.2% | [4] 11.8% | [5] 0.3% | [6] 39.4%

CCOC(=O)/C(=C\c1ccc(N(C)C)cc1)c1nc2ccccc2[nH]1
inactive: [1] 38% | [2] 21.6% | [3] 47.1% | [4] 13.1% | [5] 40.5% | [6] -2.75%

CCC(Oc1ccc(OC)c2c1C(=O)CCC2)C(=O)O (stereo unspecified)
inactive: [1] 5.95% | [2] 1% | [3] -18.9% | [4] 11.4% | [5] -0.85% | [6] 7.55%

COC(=O)C1=NC(=S)N=C(C(=O)OC)C1(C)C(=O)c1ccccc1
inactive: [1] 4.3% | [2] -6.95% | [3] -12.4% | [4] 0.8% | [5] 3.75% | [6] 18.4%

O=S(=O)(O)SCC1=NCCCCN1
inactive: [1] -2.95% | [2] -5.7% | [3] -6.35% | [4] -9.4% | [5] -14.4% | [6] 0.05%

N#CC1=C(O)/C(=C\C=C\c2ccccc2)N(C(=O)c2ccccc2)C1=N
inactive: [1] 12.2% | [2] -7.6% | [3] -6.2% | [4] 10.2% | [5] -6.85% | [6] 19.1%

CC(C)(C)OC(=O)C1/C(=C/CO)CN1C(=O)OC(C)(C)C (stereo unspecified)
inactive: [1] -17.9% | [2] -36.2% | [3] -12.2% | [4] 7.4% | [5] -12.1% | [6] -28.9%

COC(=O)c1ccc(C(=O)OC)c2nc3cc(Cl)ccc3nc12
inactive: [1] -7.05% | [2] -10.2% | [3] -35.5% | [4] -29.2% | [5] -10.6% | [6] -40.1%

N=C(N)SCCC(=O)O
inactive: [1] -29.4% | [2] -21.1% | [3] -39.7% | [4] -69.6% | [5] 17.4% | [6] -56.6%

COc1ccc(C(OC2OC(n3cnc4c(=S)nc(N)[nH]c43)CC2OC(C)=O)(c2ccccc2)c2ccc(OC)cc2)cc1 (stereo unspecified)
inactive: [1] 17.9% | [2] 21.9% | [3] 11.2% | [4] -54.4% | [5] 23.4% | [6] 24.4%

O=C(O)CCCc1ccc(N(CCO)CCO)cc1
inactive: [1] 5.3% | [2] 2.55% | [3] -3.1% | [4] 18% | [5] 8.05% | [6] 19%

CCCCCC/C(C)=N\NC(N)=O
inactive: [1] 29.9% | [2] 14.4% | [3] 11.6% | [4] 12.4% | [5] -0.95% | [6] -23.1%

Cc1cc2c(=O)c3ccccc3oc2c(C#N)c1C
inactive: [1] 19.6% | [2] 8.25% | [3] 9.2% | [4] -15.4% | [5] 18.3% | [6] 16.9%

CC(=O)NC(CCCNC(=O)N(C)N=O)C(=O)NCc1ccccc1 (stereo unspecified)
inactive: [1] -35% | [2] -26.9% | [3] -15.6% | [4] 6.9% | [5] -21.2% | [6] -13.3%

Cc1ccc2cccc3c2c1CC1(C3=O)S(=O)(=O)OCCOS1(=O)=O
inactive: [1] 9.2% | [2] 4.45% | [3] 20.1% | [4] 14.7% | [5] 39% | [6] -2.3%

Cc1ccc[n+]([O-])c1Cl
inactive: [1] 1.55% | [2] 14.2% | [3] -8.55% | [4] -34.2% | [5] 11.2% | [6] 4.2%

COc1cc(OC)c([N+](=O)[O-])cc1/C=C/C(=O)O
inactive: [1] -5.25% | [2] -3.35% | [3] 8% | [4] 6.15% | [5] 9.95% | [6] 4.05%

Cc1cc(N)cc(C)n1
inactive: [1] 22.9% | [2] 28.6% | [3] -14.8% | [4] 0.7% | [5] 11.7% | [6] 11.7%

N[C@@H](CO)[C@@H](O)c1ccc([N+](=O)[O-])cc1
inactive: [1] 1.5% | [2] -7.7% | [3] -3.9% | [4] -38.5% | [5] 1.5% | [6] -4.6%

O=c1[nH]cnc2nn(C3OC(CO)C(O)C3O)nc12 (stereo unspecified)
inactive: [1] 10.7% | [2] 11.5% | [3] 1.5% | [4] 11.2% | [5] -7.2% | [6] 23.6%

Nc1ccccc1C(=O)CCc1c[nH]c2ccccc12
inactive: [1] 5.05% | [2] 9.05% | [3] 7.6% | [4] -42.4% | [5] -12.1% | [6] 12.3%

CC(C)CCC(=S)N1CCN(c2ccccc2)CC1
inactive: [1] -0.4% | [2] 7.25% | [3] 2.2% | [4] -45.1% | [5] 2.05% | [6] -17.4%

COc1ccc(OC)c2cc3c(cc12)C(=O)C(C)=C(C)C3=O
inactive: [1] 6.15% | [2] -2.55% | [3] 10.8% | [4] -30% | [5] -1.3% | [6] 7.7%

NC(=O)/C(=C\c1ccc(OCc2ccccc2)c(OCc2ccccc2)c1)NC(=O)c1ccccc1
inactive: [1] 41.2% | [2] 22.4% | [3] 44% | [4] 32.6% | [5] -3.65% | [6] 17.7%

CC1(SCC(N)C(=O)O)CC(=O)NC1=O (stereo unspecified)
inactive: [1] -40.5% | [2] -33.1% | [3] -64.5% | [4] -36.8% | [5] -39.2% | [6] -40.1%

CCCCCC(=O)NC1CCCCC1
inactive: [1] 5.55% | [2] 13.6% | [3] 8.15% | [4] -7.4% | [5] -30.6% | [6] 15.5%

O=C1OC(=O)c2c1cccc2[N+](=O)[O-]
inactive: [1] -7.55% | [2] 0% | [3] -2.6% | [4] -14.4% | [5] -5.2% | [6] 2.7%

Nc1nc2c(c(-c3ccccc3Cl)n1)COC/C2=C\c1ccccc1Cl
inactive: [1] 15.7% | [2] 18.8% | [3] 54% | [4] 25.1% | [5] 41.1% | [6] 50%

CC(=O)Oc1ccc(-c2ccccc2)cc1C(=O)O
inactive: [1] 5.9% | [2] 1.55% | [3] 29.4% | [4] -15.7% | [5] 41.3% | [6] 11.6%

C=CCNC(=O)ON1C(=O)CCC1=O
inactive: [1] -19.8% | [2] 3.05% | [3] -35.6% | [4] -8.65% | [5] -22.9% | [6] -39.5%
